# Calls of active or inactive are those of the source. Unless noted, the rule behind the calls is not given here.
# What was measured:
# [1] = test system: XIP peptide (Xip251-270) binding; assay: XIP fragment 251-270 binding compounds – biochemical, small-molecule microarray, fluorescence 635/667 nm, 0.1 µg/mL protein, primary screen (AID 1182); settings: fluorescent protein binding, 635 nm, higher = more signal, called active from +8 up or from −8 down
# XIP peptide (Xip251-270) = assay: compounds binding XIP fragment 251-270 – biochemical, small-molecule microarray, fluorescence 635/667 nm, 0.5 µg/mL protein, primary screen (AID 1183); settings: fluorescence 635 nm, higher = more signal
# [2] = blood-stage malaria parasite viability loss – strain 3D7, DAPI fluorescence, 100 nL, primary screen (AID 1184);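 note: parasites grown inside human red blood cells in medium with human serum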; settings: P. falciparum 3D7 growth, 3 d, higher = more signal
# [3] = molecular target: Homeobox protein Hox-A13 (Mus musculus) (UniProt Q62424); assay: disruptors of Hoxa13 oligonucleotide interaction – biochemical, fluorescence polarization, labeled oligonucleotide, primary screen (AID 1185); settings: Hoxa13:DNA binding, 15 min, higher = more signal, called active from +8 up or from −8 down
# [4] = blockers of DNA damage checkpoint Chk1 activation – imaging, HeLa, hydroxyurea, phospho-Chk1 antibody, percent positive cells, primary screen (AID 1186); settings: hydroxyurea-induced phospho-Chk1 immunofluorescence imaging, higher = more signal
# [5] = blockers of DNA damage checkpoint Chk1 activation – imaging, HeLa, hydroxyurea, phospho-Chk1 nuclear intensity, primary screen (AID 1187); settings: hydroxyurea-induced phospho-Chk1 immunofluorescence imaging, higher = more signal
# Chain of Homeobox protein Hox-A13 (Mus musculus) (Q62424 whole entry, looked up): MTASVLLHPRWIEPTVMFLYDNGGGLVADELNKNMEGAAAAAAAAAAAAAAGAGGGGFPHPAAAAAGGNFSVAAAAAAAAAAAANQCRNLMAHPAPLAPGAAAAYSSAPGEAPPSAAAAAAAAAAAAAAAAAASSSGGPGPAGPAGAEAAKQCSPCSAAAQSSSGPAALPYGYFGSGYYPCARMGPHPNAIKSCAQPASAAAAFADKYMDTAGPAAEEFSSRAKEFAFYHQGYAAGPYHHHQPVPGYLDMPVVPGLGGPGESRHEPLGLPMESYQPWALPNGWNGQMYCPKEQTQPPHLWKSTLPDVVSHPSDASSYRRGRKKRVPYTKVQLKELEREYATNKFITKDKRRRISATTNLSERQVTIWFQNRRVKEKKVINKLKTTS
SMILES,composite z-score [1],composite z-score (XIP peptide (Xip251-270)),z-score [2],z-score [3],z-score [4],z-score [5]
COCCOC(=O)N1C(=O)[C@@]2(c3ccccc31)[C@H](C(=O)N1CCN(c3ncccn3)CC1)[C@H]1C(=O)O[C@H](c3ccccc3)[C@H](c3ccccc3)N1[C@@H]2c1ccccc1OCCO,0.044 (inactive),0.597,-1.99,-1.77 (inactive),-0.356 (inactive),-0.484 (inactive)
C#CCN1[C@@H](Cc2ccccc2)C(=O)O[C@H](Cc2ccccc2)[C@@H]1/C=C/C1CC1,-0.157 (inactive),0.5,-1.18,-0.571 (inactive),-0.352 (inactive),-0.267 (inactive)
C=C(CCCC)/C(=C/C[C@@H](OC(C)=O)c1ccc(CO)o1)c1cnc2ccccc2c1,0.714 (inactive),0.811,-1.38,-4.99 (inactive),0.196 (inactive),-0.109 (inactive)
COc1ccc([Si](C)(C)[C@H]2[C@H](CC(=O)N3Cc4ccccc4C[C@H]3CO)O[C@@]3(C(=O)N(c4ccccc4)c4ccccc43)[C@@H]2C)cc1,0.065 (inactive),0.765,-2.01,-5.4 (inactive),-0.447 (inactive),-0.786 (inactive)
CN1C(=O)C2C(C1=O)C1C=C(CCCO)C2C(C2CC2)N1Cc1cccc(OC(F)(F)F)c1 (stereo not drawn),0.0292 (inactive),0.9,-1.06,-7.06 (inactive),0.0426 (inactive),-0.0667 (inactive)
CN(C)CCCC[C@@H]1NC(=O)[C@H]2C[C@@H](C(=O)O)[C@@H](c3ccc(O)cc3)N2C1=O,3.67 (inactive),0.843,-0.947,-1.63 (inactive),0.7 (inactive),0.571 (inactive)
COC(=O)C[C@H]1O[C@@]2(C[C@@H]1[Si](C)(C)C)C(=O)N(C)c1ccccc12,-0.227 (inactive),-0.186,0.357,-0.91 (inactive),-0.597 (inactive),-0.0422 (inactive)
COCCOC(=O)N1C(=O)[C@@]2(c3cc(C#CCCO)ccc31)[C@H](c1ccc(OCCO)cc1)N1[C@H](c3ccccc3)[C@H](c3ccccc3)OC(=O)[C@H]1[C@@H]2C(=O)N1CCCCCCC1,0.788 (inactive),0.614,-2.1,-4.34 (inactive),0.197 (inactive),0.476 (inactive)

# Source: PubChem BioAssay
